# Screens (PubChem)
# The list is not random: actives were taken first. Their share in the collection is about 2.9%.
# PAFAH1B3 FP inh – PAFAH1B3 enzyme inhibitors, primary screen, biochemical, fluorescence polarization, human; Platelet-activating factor acetylhydrolase IB subunit alpha1 (Homo sapiens), Q15102; inhibition, % at 3.39 µM; AID 492972, 2010; recombinant PAFAH1B3, FP-rhodamine probe; actives 0.28% (n = 340,000);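 active means inhibition above the screen-wide average of all tested compounds plus 3 SD, cut at about 25% in these data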;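 further: 0% = enzyme with DMSO only and 100% = wells lacking PAFAH1B3 protein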
# PAFAH2 FP inh – PAFAH2 enzyme inhibitors, primary screen, biochemical, fluorescence polarization, human. Platelet-activating factor acetylhydrolase 2, cytoplasmic (Homo sapiens), Q99487. recombinant PAFAH2, FP-rhodamine activity probe. inhibition, % at 3.39 µM. actives 0.99% (n = 340,000). AID 492956, 2010;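 active means inhibition above the mean over all tested compounds plus 3 SD, cut at about 30% in these data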;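 further: inhibitors block probe labeling of enzyme so polarization drops; 0% = enzyme with DMSO and 100% = wells lacking PAFAH2 protein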
# PAFAH1B2 inh – PAFAH1B2 enzyme inhibitors, primary screen, biochemical, fluorescence polarization, human; recombinant PAFAH1B2, FP-rhodamine activity probe; inhibition, % at 3.39 µM; actives 1.2% (n = 340,000); AID 492953, 2010;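 active means inhibition above the mean of all tested compounds plus 3 SD, cut at about 24% in these data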;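 further: 0% = enzyme with DMSO and 100% = wells lacking PAFAH1B2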
# EBNA-1 inhibitor – EBNA-1 DNA-binding inhibitors, primary screen, biochemical, fluorescence polarization; inhibition, % at 14.8 µM; actives 0.34% (n = 300,000); AID 1950, 2009; in the data active means inhibition above about 28%
# ZTA counter – counter-screen for EBNA-1 inhibitors: inhibitors of Epstein-Barr virus ZTA | actives 0.15% (n = 320,000) | ZTA-DNA binding, fluorescence polarization | AID 2234 | inhibition, % at 11 µM | P03206; in the data active means inhibition above about 33%
# Target sequence (P03206 whole entry, looked up): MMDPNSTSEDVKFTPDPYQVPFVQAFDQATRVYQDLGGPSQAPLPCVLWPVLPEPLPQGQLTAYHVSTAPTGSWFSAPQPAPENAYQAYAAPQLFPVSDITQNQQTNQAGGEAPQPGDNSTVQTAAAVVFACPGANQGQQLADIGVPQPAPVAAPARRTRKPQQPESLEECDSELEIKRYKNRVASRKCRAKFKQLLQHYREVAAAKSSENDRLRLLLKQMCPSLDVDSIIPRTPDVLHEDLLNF
# rCAG RNA binder – binders of r(CAG) RNA repeats, primary screen, biochemical, fluorescence | r(CAG) RNA repeat, TO-PRO-1 dye displacement fluorescence | inhibition, % at 3 µM | AID 651821, 2012 | actives 1.3% (n = 370,000);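 active means inhibition above the plate cutoff, the mean of all test compounds on that plate plus 3 SD, cut at about 35% in these data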;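 further: 0% = DMSO alone and 100% = 100 µM mitoxantrone as full dye displacement; higher means more dye released from RNA so lower well fluorescence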
# PAFAH1B3 confirm – PAFAH1B3 enzyme inhibitors, confirmation, biochemical, fluorescence polarization, human; shares compounds with PAFAH1B3 FP inh; recombinant PAFAH1B3, FP-Rh activity-based probe; inhibition, % at 3.39 µM; actives 30% (n = 390);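 active means average inhibition over triplicate runs above the hit cutoff set in the earlier primary screen, cut at about 25% in these data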;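 further: 0% = enzyme with DMSO and 100% = wells lacking PAFAH1B3 protein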
# * hit, by the source's call; x = not tested or not shown; + = active, no number.
SMILES,PAFAH1B3 FP inh,PAFAH2 FP inh,PAFAH1B2 inh,EBNA-1 inhibitor,ZTA counter,rCAG RNA binder,PAFAH1B3 confirm
Cc1ccc(S(=O)(=O)N2CCCCC2)cc1NC(=O)COC(=O)C1CC1,x,x,x,x,x,3,x
O=C1[C@@H](CCc2ccccc2)[C@@H]2c3cc4ccccc4cc3C=NN2[C@@H]2c3cc4ccccc4cc3C=NN12,x,x,x,x,x,6,x
CCCCn1c(NC(=O)c2ccc(Br)o2)c(S(=O)(=O)c2ccccc2)c2nc3ccccc3nc21,50*,17,22,21,11,8,9
O=C(COC(=O)c1ccco1)NCc1ccc2c(c1)OCO2,-1,14,2,1,12,-2,x
CN1OC[C@@H]2CN[C@H](c3ccc(-n4ccnc4)cc3)C[C@@H]21,x,x,x,x,x,2,x
Cc1ccccc1NS(=O)(=O)c1ccc2oc(=O)ccc2c1,8,1,-1,5,-12,4,x
Cc1ccc(NC2=CC(=O)C(=O)c3ccccc32)cc1,25*,4,8,4,5,5,21
O=C(COC(=O)CC1CCS(=O)(=O)C1)Nc1ccc(F)cc1 (stereo not drawn),11,4,7,x,x,0,x
C[C@@H]1C=C(C(=O)NCc2nc3ccccc3[nH]2)O[C@H](OCCCCO)C1,+,-3,-6,-1,6,0,8
C=CCN(CC=C)C(=S)Nc1ccc2nsnc2c1,59*,17,17,0,3,6,4
CN(CC(=O)Nc1ccccc1Cl)C(=O)COC(=O)/C=C/c1cccs1,7,3,1,x,18,1,x
Cc1cnc(C=NNC(N)=S)c2cccc(N)c12,34*,18,9,x,x,8,51*
CCCCN1C[C@@H]2CSCCS(=O)(=O)N2C1=O,x,x,x,x,x,0,x
Cc1ccc(C)c(NC(=O)COc2coc(CN3CCc4ccccc43)cc2=O)c1,6,-1,1,-5,-5,1,x
Nc1c(O)cccc1C(=O)O,30*,3,4,1,3,0,10
O=C1NC(c2ccccc2)C(c2ccccc2)N1 (stereo not drawn),50*,12,5,x,x,3,39*
CS(=O)(=O)N1CCc2cc(-c3csc(NC(=O)Cc4cccs4)n3)ccc21,36*,-6,3,12,16,10,5
O=C(C1=C(c2ccccc2)C(=O)c2ccccc2C1=O)c1ccccc1,58*,8,11,x,x,-1,26*
Cc1ccc(S(=O)(=O)N(C)c2ccc(N)cc2)cc1,1,5,4,-5,1,1,x
CCCCNS(=O)(=O)CCNCc1ccco1,9,2,2,x,x,-1,x
O=C(NC1=C(Nc2ccc(F)cc2)C(=O)c2ccccc2C1=O)c1ccc(Cl)cc1,26*,5,13,2,13,2,9
COC(=O)[C@]12C[C@H](CC(=O)NCC34CC5CC(CC(C5)C3)C4)C(=O)N(CCc3ccc(OC)c(OC)c3)C1=C[C@H](C1CCCC1)O[C@@H]2C,x,x,x,x,x,5,x
CCc1nc2ccc(C(=O)N3CCN(CC)CC3)cc2nc1CC,28*,28,18,-2,10,-4,8
Cc1n[nH]c(=S)n1/N=C/c1ccc(OCc2ccc(Cl)cc2Cl)cc1,6,-3,9,-11,-8,2,x
C=CCN1C(=O)[C@H](CC(=O)N2CCN(C(=O)C3CC3)CC2)[C@@]2(C(=O)OCC)CCCC=C12,x,x,x,x,x,-1,x
CCNc1c2c3c(cccc3n(C)c1=O)C(=O)c1ccccc1-2,x,x,x,6,7,x,x
N#Cc1ccc(CCc2ccccc2)[nH]c1=O,3,2,4,x,x,-1,x
COc1ccccc1-c1nnc2n1N=C(c1ccc(O)c(O)c1)CS2,30*,17,7,4,-6,x,23
